PubChem BioAssay (Tox21)
Values joined by “and” are separate entries in the source; they are usually repeats but may differ in a detail not shown here. Equal entries are not always repeated. Results filed as inconclusive are left out. Entries that show only a call come without a potency. Some structures have more than one record in an assay (separate samples or runs), and their calls can disagree. Active and inactive are the calls of the source. Calls come from the whole dose curve; as a rule, active = well fitted curve in the direction sought with a large enough effect in the repeat runs; inconclusive = weak or mixed curves; inactive = no such curve, though single readings can be large; an effect the other way counts as inactive or inconclusive.

Columns and labels:
[1] = qHTS RealTime-Glo MT Cell Viability Assay in HEK293 cells - 40 hour (AID 1224874); conditions: RealTime-Glo luminescence; max response: stronger effect = lower value; note: nearly all actives have a fitted effect of over 50% in size; note: potency is the fitted concentration of half-maximal effect
Summary of the method: (§1)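 Cells were seeded together with NanoLuc luciferase and a prosubstrate that viable cells reduce to a luciferase substrate. After a 5 h incubation at 37 C/5% CO2, compounds were added and luminescence was measured repeatedly during 40 h of treatment.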

[2] = A CellTox Green Cytotoxicity Assay to monitor cytotoxicity in HEK293 cells - 24 hour (AID 1224875); note: series mostly up to about 77 µM; nearly all actives have a fitted effect of over 45% in size
Summary of the method: (§2)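 Nonlytic real-time cytotoxicity: HEK293 + CellTox Green reagent plated, 5 h preincubation, pintool compound addition (23 nL in DMSO), 37 C for 40 h, fluorescence measured at successive time points.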

[3] = A CellTox Green Cytotoxicity Assay to monitor cytotoxicity in HepG2 cells - 16 hour (AID 1224876); note: nearly all actives have a fitted effect of over 45% in size
Summary of the method: (§3)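 Read-out is fluorescence of a cyanine dye excluded from live cells that stains DNA of dead HepG2 cells, with signal proportional to cytotoxicity. Plates were read at 0, 8, 16, 24, 32 and 40 h after compound addition.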

[4] = qHTS RealTime-Glo MT Cell Viability Assay in HepG2 cells - 32 hour (AID 1224877); note: nearly all actives have a fitted effect of over 55% in size
Summary of the method: (§4)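 Compound treatment began 5 h after plating HepG2 cells (600/well) with NanoLuc luciferase and prosubstrate. Plates stayed at 37 C for 40 h; luminescence was captured at six time points, 0 h through 40 h.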

[5] = A CellTox Green Cytotoxicity Assay to monitor cytotoxicity in HepG2 cells - 24 hour (AID 1224878); note: nearly all actives have a fitted effect of over 45% in size
Summary of the method: as §3

[6] = A CellTox Green Cytotoxicity Assay to monitor cytotoxicity in HepG2 cells - 40 hour (AID 1224879); note: nearly all actives have a fitted effect of over 40% in size; note: potency is the fitted concentration of half-maximal effect
Summary of the method: as §3

[7] = qHTS RealTime-Glo MT Cell Viability Assay in HEK293 cells - 0 hour (AID 1224880); note: top concentration of the series differs between compounds; nearly all actives have a fitted effect of over 45% in size
Summary of the method: as §1

[8] = A CellTox Green Cytotoxicity Assay to monitor cytotoxicity in HEK293 cells - 32 hour (AID 1224881); note: nearly all actives have a fitted effect of over 40% in size
Summary of the method: as §2

[9] = A CellTox Green Cytotoxicity Assay to monitor cytotoxicity in HepG2 cells - 0 hour (AID 1224882); note: nearly all actives have a fitted effect of over 35% in size
Summary of the method: as §3

[10] = A CellTox Green Cytotoxicity Assay to monitor cytotoxicity in HepG2 cells - 32 hour (AID 1224883); note: nearly all actives have a fitted effect of over 50% in size; note: potency is the fitted concentration of half-maximal effect
Summary of the method: as §3

[11] = A CellTox Green Cytotoxicity Assay to monitor cytotoxicity in HEK293 cells - 8 hour (AID 1224884); note: nearly all actives have a fitted effect of over 35% in size
Summary of the method: as §2

[12] = qHTS RealTime-Glo MT Cell Viability Assay in HepG2 cells - 16 hour (AID 1224885); note: nearly all actives have a fitted effect of over 50% in size
Summary of the method: as §4

[13] = qHTS RealTime-Glo MT Cell Viability Assay in HEK293 cells - 24 hour (AID 1224886); note: nearly all actives have a fitted effect of over 50% in size; note: potency is the fitted concentration of half-maximal effect
Summary of the method: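 Quantitative high-throughput screen of the Tox21 10K library in HEK293: cells and RealTime-Glo reagents plated together, compound added at 5 h, luminescence monitored through 40 h at 37 C.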

[14] = qHTS RealTime-Glo MT Cell Viability Assay in HEK293 cells - 8 hour (AID 1224887); note: nearly all actives have a fitted effect of over 50% in size; note: potency is the fitted concentration of half-maximal effect
Summary of the method: as §1

[15] = A CellTox Green Cytotoxicity Assay to monitor cytotoxicity in HEK293 cells - 16 hour (AID 1224888); note: nearly all actives have a fitted effect of over 35% in size
Summary of the method: as §2

[16] = qHTS RealTime-Glo MT Cell Viability Assay in HepG2 cells - 0 hour (AID 1224889); note: nearly all actives have a fitted effect of over 50% in size
Summary of the method: as §4

[17] = A CellTox Green Cytotoxicity Assay to monitor cytotoxicity in HepG2 cells - 8 hour (AID 1224890); note: nearly all actives have a fitted effect of over 45% in size
Summary of the method: as §3

[18] = qHTS assay to identify small molecule antagonists of the androgen receptor (AR) signaling pathway using the MDA cell line in the presence of 0.5 nM R1881 - cell viability counter screen (AID 1259242); note: nearly all actives have a fitted effect of over 45% in size
Summary of the method: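 Counter screen for cytotoxicity run in the same wells as the AR antagonist reporter screen: MDA-kb2 cells were treated 16 hr with test compounds and 0.5 nM R1881, then live-cell protease activity was measured by fluorescence.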

[19] = qHTS assay to identify small molecule antagonists of the estrogen receptor alpha (ER-alpha) signaling pathway using the BG1 cell line in the presence of 0.1 nM 17-beta-estradiol - cell viability counter screen (AID 1259241); note: nearly all actives have a fitted effect of over 40% in size
Summary of the method: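 Estradiol-stimulated (0.1 nM) VM7Luc4E2 cells exposed to compounds 22 hr; viability measured by fluorescence of cleaved CellTiter-Fluor substrate after 30 min.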

[20] = biological target: Androgen receptor (Homo sapiens) (UniProt P10275); experiment: qHTS assay to identify small molecule antagonists of the androgen receptor (AR) signaling pathway using the MDA cell line in the presence of 0.5 nM R1881 (AID 1259243); note: nearly all actives have a fitted effect of over 50% in size
Sequence of Androgen receptor (Homo sapiens) (P10275 whole entry, looked up): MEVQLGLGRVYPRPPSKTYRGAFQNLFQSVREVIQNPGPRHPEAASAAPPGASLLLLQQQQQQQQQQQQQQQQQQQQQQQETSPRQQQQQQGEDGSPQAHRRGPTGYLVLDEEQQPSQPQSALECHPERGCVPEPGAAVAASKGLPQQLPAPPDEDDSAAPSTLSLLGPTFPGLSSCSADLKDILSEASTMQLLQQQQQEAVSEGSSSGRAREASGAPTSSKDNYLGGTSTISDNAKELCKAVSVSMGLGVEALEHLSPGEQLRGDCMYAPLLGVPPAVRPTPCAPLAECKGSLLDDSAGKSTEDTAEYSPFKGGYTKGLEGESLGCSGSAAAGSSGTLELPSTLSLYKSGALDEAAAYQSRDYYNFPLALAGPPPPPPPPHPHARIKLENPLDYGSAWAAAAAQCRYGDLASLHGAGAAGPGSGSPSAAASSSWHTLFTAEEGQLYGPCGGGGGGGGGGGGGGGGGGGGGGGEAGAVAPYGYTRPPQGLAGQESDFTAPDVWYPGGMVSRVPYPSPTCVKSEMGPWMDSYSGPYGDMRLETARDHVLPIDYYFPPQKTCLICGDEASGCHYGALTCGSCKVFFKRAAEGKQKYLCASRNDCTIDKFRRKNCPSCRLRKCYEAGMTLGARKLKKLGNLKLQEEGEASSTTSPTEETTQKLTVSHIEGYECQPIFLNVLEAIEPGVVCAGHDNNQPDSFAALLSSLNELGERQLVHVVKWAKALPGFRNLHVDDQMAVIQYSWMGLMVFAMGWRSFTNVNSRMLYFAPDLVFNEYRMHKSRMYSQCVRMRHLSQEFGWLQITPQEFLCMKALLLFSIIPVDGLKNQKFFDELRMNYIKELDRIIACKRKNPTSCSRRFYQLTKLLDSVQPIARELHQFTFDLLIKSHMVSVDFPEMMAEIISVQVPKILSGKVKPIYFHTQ
Summary of the method: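 Luciferase luminescence is the read-out: compounds are tested for suppressing 0.5 nM R1881-driven MMTV reporter activity in MDA-kb2 cells after 16 hr at 37C.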

## CCCCCOC(C)=O
[1]
  max response: -23.8% (inactive) and 1.43% (inactive)
[2]
  Potency: inactive
[3]
  Potency: inactive
[4]
  outcome: inactive
[5]
  Potency: inactive
[6]
  Potency: inactive
[7]
  Potency: inactive
[8]
  Potency: inactive
[9]
  outcome: inactive
[10]
  Potency: inactive
[11]
  outcome: inactive
[12]
  outcome: inactive
[13]
  Potency: inactive
[14]
  Potency: inactive
[15]
  outcome: inactive
[16]
  Potency: inactive
[17]
  Potency: inactive
[18]
  outcome: inactive

## CC(C)(N)CO
[1]
  max response: 5.94% (inactive) and 1.04% (inactive)
[2]
  Potency: inactive
[3]
  Potency: inactive
[4]
  outcome: inactive
[5]
  Potency: inactive
[6]
  Potency: inactive
[7]
  Potency: inactive
[8]
  Potency: inactive
[9]
  outcome: inactive
[10]
  Potency: inactive
[11]
  outcome: inactive
[12]
  outcome: inactive
[13]
  Potency: inactive
[14]
  Potency: inactive
[15]
  outcome: inactive
[16]
  Potency: inactive
[17]
  Potency: inactive
[19]
  Potency: inactive
[18]
  outcome: inactive

## CCc1ccc(CCOc2ccc(CC3SC(=O)NC3=O)cc2)nc1 (stereo not drawn)
[1]
  max response: -19% (inactive)
[2]
  Potency: inactive
[3]
  Potency: inactive
[4]
  outcome: inactive
[5]
  Potency: inactive
[6]
  Potency: inactive
[7]
  Potency: inactive
[8]
  Potency: inactive
[9]
  outcome: inactive
[10]
  Potency: inactive
[11]
  outcome: inactive
[12]
  outcome: inactive
[13]
  Potency: inactive
[14]
  Potency: inactive
[15]
  outcome: inactive
[16]
  Potency: inactive
[17]
  Potency: inactive
[19]
  Potency: inactive
[18]
  outcome: inactive

## CCCCCCCCCCCCCCCO
[1]
  max response: 0.0156% (inactive)
[2]
  Potency: inactive
[3]
  Potency: inactive
[4]
  outcome: inactive
[5]
  Potency: inactive
[6]
  Potency: inactive
[7]
  Potency: inactive
[8]
  Potency: inactive
[9]
  outcome: inactive
[10]
  Potency: inactive
[11]
  outcome: inactive
[12]
  outcome: inactive
[13]
  Potency: inactive
[14]
  Potency: inactive
[15]
  outcome: inactive
[16]
  Potency: inactive
[17]
  Potency: inactive
[19]
  Potency: inactive
[18]
  outcome: inactive

## CN(C)CCC(c1ccc(Cl)cc1)c1ccccn1 (stereo not drawn)
[1]
  max response: -8.75% (inactive) and -11.3% (inactive)
[2]
  Potency: inactive
[3]
  Potency: inactive
[4]
  outcome: inactive
[5]
  Potency: inactive
[6]
  Potency: inactive
[7]
  Potency: inactive
[8]
  Potency: inactive
[9]
  outcome: inactive
[10]
  Potency: inactive
[11]
  outcome: inactive
[12]
  outcome: inactive
[13]
  Potency: inactive
[14]
  Potency: inactive
[15]
  outcome: inactive
[16]
  Potency: inactive
[17]
  Potency: inactive
[19]
  Potency: inactive

## OCC(CO)(CBr)CBr
[1]
  max response: -5.13% (inactive) and 3.96% (inactive)
[2]
  Potency: inactive
[3]
  Potency: inactive
[4]
  outcome: inactive
[5]
  Potency: inactive
[6]
  Potency: inactive
[7]
  Potency: inactive
[8]
  Potency: inactive
[9]
  outcome: inactive
[10]
  Potency: inactive
[11]
  outcome: inactive
[12]
  outcome: inactive
[13]
  Potency: inactive
[14]
  Potency: inactive
[15]
  outcome: inactive
[16]
  Potency: inactive
[17]
  Potency: inactive
[19]
  Potency: inactive
[18]
  outcome: inactive

## C#C[C@]1(O)CC[C@H]2[C@@H]3CCC4=CC(=O)CC[C@@H]4[C@H]3CC[C@@]21C
[1]
  max response: -16% (inactive)
[2]
  Potency: inactive
[3]
  Potency: inactive
[4]
  outcome: inactive
[5]
  Potency: inactive
[6]
  Potency: inactive
[7]
  Potency: inactive
[8]
  Potency: inactive
[9]
  outcome: inactive
[10]
  Potency: inactive
[11]
  outcome: inactive
[12]
  outcome: inactive
[13]
  Potency: inactive
[14]
  Potency: inactive
[15]
  outcome: inactive
[16]
  Potency: inactive
[17]
  Potency: inactive
[19]
  Potency: inactive

## CCCCCCCCC/C=C/CC1CC(=O)OC1=O (stereo not drawn)
[1]
  max response: -19.7% (inactive) and -2.36% (inactive)
[2]
  Potency: inactive
[3]
  Potency: inactive
[4]
  outcome: inactive
[5]
  Potency: inactive
[6]
  Potency: inactive
[7]
  Potency: inactive
[8]
  Potency: inactive
[9]
  outcome: inactive
[10]
  Potency: inactive
[11]
  outcome: inactive
[12]
  outcome: inactive
[13]
  Potency: inactive
[14]
  Potency: inactive
[15]
  outcome: inactive
[16]
  Potency: inactive
[17]
  Potency: inactive
[19]
  Potency: inactive
[18]
  outcome: inactive

## c1c[nH]cn1
[1]
  max response: 11.4% (inactive) and 19.2% (inactive)
[2]
  Potency: inactive
[3]
  Potency: inactive
[4]
  outcome: inactive
[5]
  Potency: inactive
[6]
  Potency: inactive
[7]
  Potency: inactive
[8]
  Potency: inactive
[9]
  outcome: inactive
[10]
  Potency: inactive
[11]
  outcome: inactive
[12]
  outcome: inactive
[13]
  Potency: inactive
[14]
  Potency: inactive
[15]
  outcome: inactive
[16]
  Potency: inactive
[17]
  Potency: inactive

## CCOC(=O)NNc1nncc2ccccc12
[1]
  max response: 3.91% (inactive) and 1.02% (inactive)
[2]
  Potency: inactive
[3]
  Potency: inactive
[4]
  outcome: inactive
[5]
  Potency: inactive
[6]
  Potency: inactive
[7]
  Potency: inactive
[8]
  Potency: inactive
[9]
  outcome: inactive
[10]
  Potency: inactive
[11]
  outcome: inactive
[12]
  outcome: inactive
[13]
  Potency: inactive
[14]
  Potency: inactive
[15]
  outcome: inactive
[16]
  Potency: inactive
[17]
  Potency: inactive
[19]
  Potency: inactive

## CCCCC(CC)COC(=O)CCCCC(=O)OCC(CC)CCCC (stereo not drawn)
[1]
  max response: -6.84% (inactive) and 6.57% (inactive)
[2]
  Potency: inactive
[3]
  Potency: inactive
[4]
  outcome: inactive
[5]
  Potency: inactive
[6]
  Potency: inactive and 2.45 µM (active)
[7]
  Potency: inactive
[8]
  Potency: inactive
[9]
  outcome: inactive
[10]
  Potency: inactive and 2.45 µM (active)
[11]
  outcome: inactive
[12]
  outcome: inactive
[13]
  Potency: inactive
[14]
  Potency: inactive
[15]
  outcome: inactive
[16]
  Potency: inactive
[17]
  Potency: inactive
[19]
  Potency: inactive
[18]
  outcome: inactive

## O=C(O)c1ccc2c(c1)C(=O)OC2=O
[1]
  max response: 5.17% (inactive) and 0.547% (inactive)
[2]
  Potency: inactive
[3]
  Potency: inactive
[4]
  outcome: inactive
[5]
  Potency: inactive
[6]
  Potency: inactive
[7]
  Potency: inactive
[8]
  Potency: inactive
[9]
  outcome: inactive
[10]
  Potency: inactive
[11]
  outcome: inactive
[12]
  outcome: inactive
[13]
  Potency: inactive
[14]
  Potency: inactive
[15]
  outcome: inactive
[16]
  Potency: inactive
[17]
  Potency: inactive
[19]
  Potency: inactive
[18]
  outcome: inactive
[20]
  Potency: inactive

## COCCCOc1ccnc(CS(=O)c2nc3ccccc3[nH]2)c1C (stereo not drawn)
[1]
  Potency: 9.74 µM (active)
  max response: -13.3% (inactive)
[2]
  Potency: inactive
[3]
  Potency: inactive
[4]
  outcome: inactive
[5]
  Potency: inactive
[6]
  Potency: inactive
[7]
  Potency: inactive
[8]
  Potency: inactive
[9]
  outcome: inactive
[10]
  Potency: inactive
[11]
  outcome: inactive
[12]
  outcome: inactive
[13]
  Potency: 10.9 µM (active) and inactive
[14]
  Potency: 19.4 µM (active) and inactive
[15]
  outcome: inactive
[16]
  Potency: inactive
[17]
  Potency: inactive
[19]
  Potency: inactive
[18]
  outcome: inactive
